Shown are actives, neighbours in structure and some others; about 12% of the full set was active somewhere.
Gal4-VP16 FLuc = VP16 counterscreen qHTS for inhibitors of ROR gamma transcriptional activity | AID 2546, 2010 | Potency, µM (top dose mostly 53.6 µM), inactives show top-dose activity, negative = inhibition, hits mostly inhibitors | 3.5% of 310,000 active | Drosophila S2 Gal4-VP16 UAS-luciferase, luminescence, 20 h;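 also: Gal4-VP16 expression switched on by copper sulfate through the metallothionein promoter; nearly all actives have a fitted effect of over 50% in size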
ALDH1A1 inh = qHTS Assay for Inhibitors of Aldehyde Dehydrogenase 1 (ALDH1A1). Aldehyde dehydrogenase 1A1 (Homo sapiens), P00352. Purified ALDH1A1, NADH fluorescence, propionaldehyde substrate. Potency, µM (doses to about 75.3 µM), inactives show at the top dose activity, negative = inhibition, hits mostly inhibitors. AID 1030, 2008. 7.3% of 220,000 active; active = well fitted inhibition curve with a large enough effect, not every such curve was filed as active; inconclusive = small, poorly fitted or top-dose-only effect, or another doubt; inactive = no such curve, though single readings can be large or run the other way;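 also: plate controls were no enzyme wells and a reference inhibitor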
Target sequence (P00352 whole entry, looked up): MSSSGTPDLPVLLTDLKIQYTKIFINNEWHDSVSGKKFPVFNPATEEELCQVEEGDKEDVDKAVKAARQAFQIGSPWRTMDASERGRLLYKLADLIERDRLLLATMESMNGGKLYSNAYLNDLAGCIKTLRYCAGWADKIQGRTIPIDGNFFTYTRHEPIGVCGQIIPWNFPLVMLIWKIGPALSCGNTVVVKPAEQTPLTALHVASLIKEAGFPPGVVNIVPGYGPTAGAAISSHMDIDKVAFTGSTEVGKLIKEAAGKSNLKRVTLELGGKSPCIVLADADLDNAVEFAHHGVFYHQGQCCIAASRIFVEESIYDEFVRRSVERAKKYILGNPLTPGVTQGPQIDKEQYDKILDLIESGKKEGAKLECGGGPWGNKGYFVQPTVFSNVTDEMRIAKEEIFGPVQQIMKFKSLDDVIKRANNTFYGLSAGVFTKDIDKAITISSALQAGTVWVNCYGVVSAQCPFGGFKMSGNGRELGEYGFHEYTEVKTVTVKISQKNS
PLK1 PBD inh = qHTS for Inhibitors of PLK1-PDB (polo-like kinase 1 - polo-box domain): Primary Screen. Serine/threonine-protein kinase PLK1 (Homo sapiens), P53350. Plk1 PBD binding of FITC phosphopeptide, fluorescence polarization. Potency, µM, for the others: max response, negative = inhibition, hits mostly inhibitors. 2.8% of 360,000 active. AID 720504, 2013; also: series mostly up to about 57 µM; nearly all actives have a fitted effect of over 65% in size
Sfp PPTase inh = qHTS Assay for Inhibitors of Bacillus subtilis Sfp phosphopantetheinyl transferase (PPTase). Biochemical Sfp PPTase activity, qHTS. Potency, µM, inactives show largest response in the series, negative = inhibition, most hits filed as inhibitors. 3.5% of 310,000 active;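 also: the enzyme is Sfp with the accession as filed and its product quenches rhodamine fluorescence; 0% = enzyme reaction without inhibitor and -100% = no enzyme wells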
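Reaction rates are the 30-min fluorescence difference (ex 525, em 598 nm) in wells containing 15 nM Sfp, 5 uM rhodamine-CoA and 12.5 uM BHQ-2-YbbR at pH 7.6 with 10 mM MgCl2.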
RORgamma inh = qHTS for inhibitors of ROR gamma transcriptional activity; Nuclear receptor ROR-gamma (Mus musculus), P51450; Drosophila S2 Gal4-RORgamma UAS-luciferase reporter, 20 h; Potency, µM (top dose mostly 53.6 µM), without a hit: top-dose activity change, negative = inhibition, hits mostly inhibitors; 5.4% of 310,000 active; also: nearly all actives have a fitted effect of over 60% in size
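Stably transfected Drosophila Schneider cells are the test system, with ROR gamma fused to Gal4 and luciferase under UAS control; luminescence is read after 20 hr of 700 uM copper sulfate induction at ambient temperature.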
* = called active by the depositor; ? = inconclusive; / = not tested or not shown; [ ] = remark or other dose. Unless noted, calls follow the shape of the dose curve; as a rule, active = well fitted curve in the direction sought with a large enough effect; inconclusive = small, poorly fitted or top-dose-only effect, or another doubt; inactive = no such curve, though single readings can be large; an effect the other way counts as inactive or inconclusive. Unless noted, % is scaled to controls: 0 for no effect and ±100 for the full control effect; potency is read from the fitted curve at half-maximal effect.

SMILES | Gal4-VP16 FLuc | ALDH1A1 inh | PLK1 PBD inh | Sfp PPTase inh | RORgamma inh
CCn1c(COc2ccccc2C)nnc1SCC(=O)CC(=O)Nc1ccccc1OC | 13µM* | -4% | -5% | 18% | 10µM*
Cc1ccc(NC(=O)C(Cc2ccccc2)N2C(=O)C3C4CCC(C4)C3C2=O)cc1Cl (stereo not drawn) | -11% | ? | -7% | 6% | 20%
Cc1ccc(OCCN2CCC2(C)C(=O)Nc2ccc3c(c2)OCCO3)cc1 (stereo not drawn) | / | / | -3% | / | /
O=C(O)CCN1C(=O)/C(=C\c2cccc(OCC(=O)Nc3ccc(Cl)cc3)c2)SC1=S | 5% | / | 27µM* | -4% | ?
COc1ccc(NC(=O)C2CCCCN2N)cc1OC (stereo not drawn) | -13% | ? | 27µM* | -8% | -25%
O=C(/C=C/c1ccccc1)c1ccc(O)cc1 | ? | -8% | / | -14% | 11µM*
Cc1cccc(NC(=O)Cn2c(=O)n3nc(CCn4nc(C)cc4C)nc3c3ccccc32)c1 | -5% | 14µM* | 3% | 4% | 24%
CC[C@]12C(=O)N(C)C[C@H]([C@@H]3C(=O)N(C)C(=O)[C@@H]31)N2C(=O)c1ccc(Cl)cc1 | / | / | -5% | / | /
N#C/C(=C\c1cccs1)C(=O)c1ccccc1 | -3% | / | 6.7µM* | -7% | -12%
COC(=O)N/N=C/c1ccc(-c2ccc(C)c(Cl)c2)o1 | -7% | -11% | -5% | 6% | ?
NCCCc1c(-c2ccccc2)nc(N)[nH]c1=O | / | 9%[13.5 µM] | / | / | /
CC(NCCC(Cc1ccccc1)c1ccco1)c1ccccc1 (stereo not drawn) | -2% | / | 30µM* | 7% | 9%
C=C(C)CNC(=S)N1CCN(C(c2ccccc2)c2ccccc2)CC1 | ? | ? | -3% | -2% | ?
Cc1ccc(S(=O)(=O)NC(=O)Nc2c(C)n(C)n(-c3ccccc3)c2=O)cc1 | 2% | 2% | -4% | 5% | -9%
O=C(Cc1ccccc1)N1CCC(c2ccccc2)C1 (stereo not drawn) | 5% | 25µM* | -7% | 11% | -2%
COc1cc(/C=C2\SC(=S)N(CC(=O)O)C2=O)ccc1OC(=O)c1ccco1 | -24% | / | -9% | -16% | -22%
O=C(Cn1cc(SCc2cccc(Cl)c2)c2ccccc21)N1CCOCC1 | -16% | 7.5µM* | -6% | -16% | -1%
O=C(CSc1nc2ccccc2[nH]1)c1ccc2c(c1)OCO2 | 25% | 28µM* | -16% | ? | -1%
COC(=O)CCCC(=O)N1CCC(CCC(=O)NCc2ccc(F)cc2)CC1 | 3% | / | -14% | 11% | -29%
CC(C)CC(=O)N1CC=CC[C@@H](c2ccc(Cl)cc2)N(Cc2ccc(Cl)cc2)C(=O)[C@@H]1Cc1ccccc1 | / | / | -6% | / | /
Cn1cccc1Cc1nnc(SCC(=O)Nc2ccc3c(c2)OCCO3)n1CCc1ccccc1 | 14% | 14µM* | 0% | -2% | 23%
O=C(N/N=C/c1ccc(N2CCOCC2)cc1)c1ccncc1 | / | / | -5% | / | /
Cc1cc(O)ccc1N/C=C1\CCCC1=O | ? | 13µM* | -8% | ? | -30%
C/C(=N/NC(=O)c1ccncc1)c1cc2ccc(O)cc2oc1=O | -4% | ? | 12µM* | 13% | 12%[10 µM]
CCCN(CCC)C(=O)CSc1nc2n[nH]c(C)c2c(=N)n1-c1ccc(OC)cc1 | ? | ? | -9% | 6% | ?
SMILES | Gal4-VP16 FLuc | ALDH1A1 inh | PLK1 PBD inh | Sfp PPTase inh | RORgamma inh
CN1CCN(NC(=O)c2ccc(Br)s2)CC1 | -12% | / | 30µM* | 15% | 7%
C/C(=N\NC(=O)c1ccncc1)c1cc2ccccc2o1 | -1% | -1% | -21% | 14% | ?
O=C(NCCCN1CCCC1=O)c1ccc2c(=O)n(-c3ccccc3F)c(=S)[nH]c2c1 | -9% | ? | 0% | ? | 21%
COc1cccc(C(=O)NC2=NCCS2)c1 | ? | 6% | -3% | 15% | 10µM*
CCOC(=O)N1CCN(C(=O)CSCC(=O)N=c2sc3ccccc3n2C)CC1 | 12% | ? | -10% | 0% | 32%
CC(=O)C1=C(c2ccccc2)OC(N)=C(C#N)C1c1ccc(O)cc1 (stereo not drawn) | ? | 20µM* | -10% | -16% | -76%
CN1CCO/C1=C(\C(Cl)=C(Cl)Cl)[N+](=O)[O-] | 1% | 2% | ? | -3% | 13%
Cc1ccc(C)c(C(O)c2ncc(-c3ccccc3F)[nH]2)c1 (stereo not drawn) | / | / | 2% | / | /
COC(=O)c1ccc(C(NC(=O)c2cccnc2)NC(=O)c2cccnc2)cc1 | -17% | -2% | 0% | 8% | 31%
CCc1ccc(CNC(=O)C2CCN(S(=O)(=O)N3CCCCC3)CC2)cc1 | / | / | -23% | / | /
Nc1ccccc1SCC(=O)Nc1ccc(N2CCOCC2)cc1 | 0% | -10% | 0% | 6% | 2%
Oc1ccc(Cl)cc1C=Nc1cnc2ccccc2c1 | / | -11%[13.5 µM] | / | / | /
COc1ccc(-c2cc3nc(C)n(N)c(=O)c3s2)cc1 | 1.3µM* | / | -3% | -8% | 1.8µM*
O=C(CCS(=O)(=O)c1cc2c(cc1Cl)NC(=O)CO2)NCc1ccc(F)cc1 | 6% | / | -1% | 15% | -15%
O=C(CCl)Nc1nc(-c2ccco2)c(-c2ccco2)s1 | ? | 0.4µM* | ? | 45µM* | ?
Cc1ccc(Cn2c(CN3CCOCC3)nc3c2c(=O)n(C)c(=O)n3C)cc1 | -15% | 10µM* | -2% | 8% | 10%
Cn1c(SC2CCCCC2=O)nnc1-c1ccccc1F (stereo not drawn) | 10% | 1% | -4% | -16% | 12%
COc1ccc(-c2noc(CSc3nc4ccccc4c(=O)n3-c3ccccc3)n2)cc1 | 0% | 0% | -5% | ? | -5%
Cc1[nH]c(C)c(S(=O)(=O)NCCc2ccc(S(N)(=O)=O)cc2)c1C(=O)N1CCCC1 | 3% | / | 27µM* | 11% | -10%

Assay outcomes (PubChem)
